Experimental findings from PubChem BioAssay (Tox21) are described below.

Inconclusive results are not listed. More than one record can exist for a structure, and the calls need not agree. Active and inactive are the calls of the source. The call rests on the fitted dose curve; in most records, active means well fitted curve in the direction sought with a large enough effect in the repeat runs; inconclusive means weak or mixed curves; inactive means no such curve, though single readings can be large; an effect the other way counts as inactive or inconclusive.
On the % scale 0 is the no-effect control and ±100 the full control effect.

The nature of the first test: A CellTox Green Cytotoxicity Assay to monitor cytotoxicity in HEK293 cells - 40 hour (AID 1224871). Further: nearly all actives have a fitted effect of over 45% in size. Particulars: CellTox Green fluorescence; series mostly up to 76.8 µM; cytotoxicity increase: at the top concentration. The procedure, abridged: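 Real-time, in one plate: 600 HEK293 cells/well with dead-cell DNA dye, pinned compound after 5 h, 37 C incubation over 40 h; viable cells give no appreciable fluorescence.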
Regarding `O=C1CCCCC1Cl` (stereo not drawn), the “cytotoxicity increase” value was 0.691% (inactive).
As for `[P]#[In]`, the “cytotoxicity increase” value is -6.03% (inactive).
Turning to `CC(C)(C)C(=O)C(Cl)Cl`, the “cytotoxicity increase” value is -8.8% (inactive).

A further test is described as follows: qHTS RealTime-Glo MT Cell Viability Assay in HEK293 cells - 16 hour (AID 1224872). Further: nearly all actives have a fitted effect of over 50% in size. Further: potency means the concentration at half of the fitted maximal effect. On activity change, negative = cytotoxicity: top concentration of the series differs between compounds. Particulars: RealTime-Glo luminescence; series mostly up to 76.8 µM; activity change, negative = cytotoxicity: at the top concentration. The method in brief:
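HEK293 cells were seeded at 600 cells/well together with NanoLuc luciferase and cell-permeant prosubstrate, preincubated 5 h at 37 C/5% CO2, then given compound in DMSO by pintool. Luminescence from viable-cell prosubstrate reduction was read repeatedly over 40 h.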
For orientation: qHTS replaces the single test concentration by a dilution series.
With `CCCOC(=O)Cc1ccc(OCC(=O)N(CC)CC)c(OC)c1`, the “activity change, negative = cytotoxicity” value was -1.54% [at 35.3 µM] (inactive).
`O=C(Cl)C(Cl)Cl`: the “activity change, negative = cytotoxicity” value was 1.28% (inactive).
As to `CC[C@H](N)c1ccccc1`, the “activity change, negative = cytotoxicity” value was 5.62% (inactive).
For the compound `CC(O)CCl` (stereo not drawn), the “activity change, negative = cytotoxicity” value was 1.17% (inactive).
The same measure, in the same setting: to `CCCCCCCC(=O)Cl` belongs 1.05% (inactive); to `O=C(O)C(Cl)Br` (stereo not drawn), -2.73% (inactive); to `COC1=CC(=O)O[C@@H](/C=C/c2ccccc2)C1`, -17.5% (inactive).
Same read-out and setting: the same measure for `C=CC=O`: 12.1% (inactive).
Still for that read-out and setting: the same measure for `O=C(O)c1c(Cl)ccc2cc(Cl)cnc12`: 9.74% (inactive).
In the case of `CS(=O)(=O)Cl`, the “activity change, negative = cytotoxicity” value was 2.88% (inactive).
As for `CCOC(=O)CC(SP(=S)(OC)OC)C(=O)OCC` (stereo not drawn), the Potency result was “inactive”.
For `[O-][Br+2]([O-])O`, the “activity change, negative = cytotoxicity” value is 0.289% [at 35.3 µM] (inactive).
For `CN1C(=O)COc2c(C(=O)NC3CN4CCC3CC4)cc(Cl)cc21` (stereo not drawn), the “activity change, negative = cytotoxicity” value is 1.57% [at 35.3 µM] (inactive).
Regarding `CON(C)C(=O)Nc1ccc(Br)cc1`, the “activity change, negative = cytotoxicity” value is 2.72% (inactive).
The same measure, in the same setting: the same measure for `N=C(N)[Se]`: -3.57% (inactive).
Consider `ClC1=C(Cl)C2(Cl)C(CBr)CC1(Cl)C2(Cl)Cl` (stereo not drawn), for which the Potency was 43.6 µM (active) and inactive.
`CN(C)CCN(C)C`: the “activity change, negative = cytotoxicity” value was 8.11% (inactive).
Still for that read-out and setting: the same measure for `C1CN2CCC1CC2`: 0.0507% [at 35.3 µM] (inactive); for `CCOC(=O)CCl`: 13.8% (inactive); for `CNC(=O)O/N=C(/CSC)C(C)(C)C`: 3.04% (inactive).
Take `CCOC(=O)Nc1cccc(OC(=O)Nc2ccccc2)c1`: the “activity change, negative = cytotoxicity” value was -20.5% (inactive).
Still for that read-out and setting: the same measure for `CC(C)[C@]12CC(=O)[C@H](C)[C@H]1C2`: -2.26% (inactive).
Take `O=C1CCCCC1Cl` (stereo not drawn): the “activity change, negative = cytotoxicity” value was 9.06% (inactive).
Regarding `[P]#[In]`, the “activity change, negative = cytotoxicity” value was 1.95% (inactive).
The same measure, in the same setting: the same measure for `CC(C)(C)C(=O)C(Cl)Cl`: 1.96% (inactive).

Another test in a line: qHTS RealTime-Glo MT Cell Viability Assay in HepG2 cells - 8 hour (AID 1224873). Further: nearly all actives have a fitted effect of over 55% in size. The conditions noted are these: RealTime-Glo luminescence; series mostly up to 76.8 µM; viability change, negative = cytotoxic: at the top concentration. The method in brief:
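Real-time viability: cells seeded at 600 per well together with NanoLuc and cell-permeant prosubstrate, compounds added after 5 h incubation. Luminescence tracked at 0, 8, 16, 24, 32 and 40 h of exposure.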
For the compound `CCCOC(=O)Cc1ccc(OCC(=O)N(CC)CC)c(OC)c1`, the “viability change, negative = cytotoxic” value was -0.733% [at 35.3 µM] (inactive).
Same read-out and setting: the same measure for `O=C(Cl)C(Cl)Cl`: 1.52% (inactive); for `CC[C@H](N)c1ccccc1`: -6.9% (inactive); for `CC(O)CCl` (stereo not drawn): 2.25% (inactive).
Turning to `CCCCCCCC(=O)Cl`, the “viability change, negative = cytotoxic” value was 1.56% (inactive).
On to `CCCCCCCCBr`, for which the “viability change, negative = cytotoxic” value is 5.57% (inactive).
Consider `O=C(O)C(Cl)Br` (stereo not drawn), for which the “viability change, negative = cytotoxic” value is -0.842% (inactive).
The same measure, in the same setting: the same measure for `COC1=CC(=O)O[C@@H](/C=C/c2ccccc2)C1`: -1.65% (inactive); for `ClCCN1CCCC1`: 8.9% [at 35.3 µM] (inactive).
`C=CC=O`: the “viability change, negative = cytotoxic” value was 1.08% (inactive).
For `O=C(O)c1c(Cl)ccc2cc(Cl)cnc12`, the “viability change, negative = cytotoxic” value is 1.27% (inactive).
The same measure, in the same setting: the same measure for `CS(=O)(=O)Cl`: 2.3% (inactive).
As to `CCOC(=O)CC(SP(=S)(OC)OC)C(=O)OCC` (stereo not drawn), the result was inactive.
For `[O-][Br+2]([O-])O`, the “viability change, negative = cytotoxic” value is -17% [at 35.3 µM] (inactive).
In the case of `Cc1cccc2sc3nncn3c12`, the “viability change, negative = cytotoxic” value was -7.12% (inactive).
Consider `CN1C(=O)COc2c(C(=O)NC3CN4CCC3CC4)cc(Cl)cc21` (stereo not drawn), for which the “viability change, negative = cytotoxic” value was 0.845% [at 35.3 µM] (inactive).
The same measure, in the same setting: to `CCN(CCO)CCO` belongs 3.13% (inactive); to `CON(C)C(=O)Nc1ccc(Br)cc1`, 3.24% (inactive).
Regarding `N=C(N)[Se]`, the “viability change, negative = cytotoxic” value is 2.25% (inactive).
Consider `ClC1=C(Cl)C2(Cl)C(CBr)CC1(Cl)C2(Cl)Cl` (stereo not drawn), for which the “viability change, negative = cytotoxic” value was 0.413% [at 35.3 µM] (inactive).
On the same count and under the same terms, to `CN(C)CCN(C)C` belongs 2.53% (inactive); to `CC(C)(O)C(Cl)(Cl)Cl`, 1.31% [at 35.3 µM] (inactive).
With `C/C(=N\NC(=O)Nc1cc(F)cc(F)c1)c1ncccc1C(=O)O`, the compound was called inactive.
With `C1CN2CCC1CC2`, the “viability change, negative = cytotoxic” value is 1.95% [at 35.3 µM] (inactive).
On to `CCOC1Oc2ccc(OS(C)(=O)=O)cc2C1(C)C` (stereo not drawn), for which the “viability change, negative = cytotoxic” value is 0.669% (inactive).
For the compound `O=CCCl`, the “viability change, negative = cytotoxic” value is -0.811% (inactive).
Still for that read-out and setting: to `CC#Cc1cc(C)nc(Nc2ccccc2)n1` belongs -14.7% (inactive).
On the same count and under the same terms, to `CCOC(=O)CCl` belongs -0.296% (inactive); to `CNC(=O)O/N=C(/CSC)C(C)(C)C`, 1.2% (inactive); to `CCOC(=O)Nc1cccc(OC(=O)Nc2ccccc2)c1`, 4.35% (inactive).
The same measure, in the same setting: to `CCN[C@H](C)Cc1cccc(C(F)(F)F)c1` belongs 1.75% (inactive); to `CC(C)[C@]12CC(=O)[C@H](C)[C@H]1C2`, -0.757% (inactive).
Regarding `O=C1CCCCC1Cl` (stereo not drawn), the “viability change, negative = cytotoxic” value is 4.57% (inactive).
Turning to `[P]#[In]`, the “viability change, negative = cytotoxic” value was 3.73% (inactive).
The same measure, in the same setting: the same measure for `CC(C)(C)C(=O)C(Cl)Cl`: 0.437% (inactive).
